Compound activity: PubChem, National Center for Advancing Translational Sciences (NCATS)
Shown are actives, neighbours in structure and some others; about 10% of the full set was active somewhere.
Six1-Eya2 blk – inhibitors of human Six1/Eya2 interaction. Q15475+O00167. activity change, % (concentration not given with the values). AlphaScreen GST-Six1/His-Eya2 binding, biochemical; hits give low values. AID 651725. actives 0.56% (n = 360,000); in the data active = activity change below about -65%; inconclusive = mostly about -30% to -63%
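GST-Six1 + His-Eya2 (5X stock: 250/500 nM); Tris pH 8.0, 300 mM NaCl, 0.05% BSA, 0.02% Tween 20; GSH donor/Ni acceptor beads; 1 h 37 °C dark; AlphaScreen readout.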
JMJD2A Tudor – JMJD2A Tudor domain (human) inhibition. O75164. AlphaScreen JMJD2A-Tudor / H3K4me3 peptide binding. Potency, µM (titrated, usually from 114 µM), usual class: inhibitors. actives 4.4% (n = 390,000); also: nearly all actives have a fitted effect of over 50% in size
BAZ2B inh – BAZ2B (human) inhibition; actives 4.4% (n = 360,000); Q9UIF8; Potency, µM (top dose mostly 114 µM), most hits filed as inhibitors; AlphaScreen BAZ2B-H3K14Ac peptide displacement; also: nearly all actives have a fitted effect of over 60% in size
Target sequence (Q9UIF8 whole entry, looked up): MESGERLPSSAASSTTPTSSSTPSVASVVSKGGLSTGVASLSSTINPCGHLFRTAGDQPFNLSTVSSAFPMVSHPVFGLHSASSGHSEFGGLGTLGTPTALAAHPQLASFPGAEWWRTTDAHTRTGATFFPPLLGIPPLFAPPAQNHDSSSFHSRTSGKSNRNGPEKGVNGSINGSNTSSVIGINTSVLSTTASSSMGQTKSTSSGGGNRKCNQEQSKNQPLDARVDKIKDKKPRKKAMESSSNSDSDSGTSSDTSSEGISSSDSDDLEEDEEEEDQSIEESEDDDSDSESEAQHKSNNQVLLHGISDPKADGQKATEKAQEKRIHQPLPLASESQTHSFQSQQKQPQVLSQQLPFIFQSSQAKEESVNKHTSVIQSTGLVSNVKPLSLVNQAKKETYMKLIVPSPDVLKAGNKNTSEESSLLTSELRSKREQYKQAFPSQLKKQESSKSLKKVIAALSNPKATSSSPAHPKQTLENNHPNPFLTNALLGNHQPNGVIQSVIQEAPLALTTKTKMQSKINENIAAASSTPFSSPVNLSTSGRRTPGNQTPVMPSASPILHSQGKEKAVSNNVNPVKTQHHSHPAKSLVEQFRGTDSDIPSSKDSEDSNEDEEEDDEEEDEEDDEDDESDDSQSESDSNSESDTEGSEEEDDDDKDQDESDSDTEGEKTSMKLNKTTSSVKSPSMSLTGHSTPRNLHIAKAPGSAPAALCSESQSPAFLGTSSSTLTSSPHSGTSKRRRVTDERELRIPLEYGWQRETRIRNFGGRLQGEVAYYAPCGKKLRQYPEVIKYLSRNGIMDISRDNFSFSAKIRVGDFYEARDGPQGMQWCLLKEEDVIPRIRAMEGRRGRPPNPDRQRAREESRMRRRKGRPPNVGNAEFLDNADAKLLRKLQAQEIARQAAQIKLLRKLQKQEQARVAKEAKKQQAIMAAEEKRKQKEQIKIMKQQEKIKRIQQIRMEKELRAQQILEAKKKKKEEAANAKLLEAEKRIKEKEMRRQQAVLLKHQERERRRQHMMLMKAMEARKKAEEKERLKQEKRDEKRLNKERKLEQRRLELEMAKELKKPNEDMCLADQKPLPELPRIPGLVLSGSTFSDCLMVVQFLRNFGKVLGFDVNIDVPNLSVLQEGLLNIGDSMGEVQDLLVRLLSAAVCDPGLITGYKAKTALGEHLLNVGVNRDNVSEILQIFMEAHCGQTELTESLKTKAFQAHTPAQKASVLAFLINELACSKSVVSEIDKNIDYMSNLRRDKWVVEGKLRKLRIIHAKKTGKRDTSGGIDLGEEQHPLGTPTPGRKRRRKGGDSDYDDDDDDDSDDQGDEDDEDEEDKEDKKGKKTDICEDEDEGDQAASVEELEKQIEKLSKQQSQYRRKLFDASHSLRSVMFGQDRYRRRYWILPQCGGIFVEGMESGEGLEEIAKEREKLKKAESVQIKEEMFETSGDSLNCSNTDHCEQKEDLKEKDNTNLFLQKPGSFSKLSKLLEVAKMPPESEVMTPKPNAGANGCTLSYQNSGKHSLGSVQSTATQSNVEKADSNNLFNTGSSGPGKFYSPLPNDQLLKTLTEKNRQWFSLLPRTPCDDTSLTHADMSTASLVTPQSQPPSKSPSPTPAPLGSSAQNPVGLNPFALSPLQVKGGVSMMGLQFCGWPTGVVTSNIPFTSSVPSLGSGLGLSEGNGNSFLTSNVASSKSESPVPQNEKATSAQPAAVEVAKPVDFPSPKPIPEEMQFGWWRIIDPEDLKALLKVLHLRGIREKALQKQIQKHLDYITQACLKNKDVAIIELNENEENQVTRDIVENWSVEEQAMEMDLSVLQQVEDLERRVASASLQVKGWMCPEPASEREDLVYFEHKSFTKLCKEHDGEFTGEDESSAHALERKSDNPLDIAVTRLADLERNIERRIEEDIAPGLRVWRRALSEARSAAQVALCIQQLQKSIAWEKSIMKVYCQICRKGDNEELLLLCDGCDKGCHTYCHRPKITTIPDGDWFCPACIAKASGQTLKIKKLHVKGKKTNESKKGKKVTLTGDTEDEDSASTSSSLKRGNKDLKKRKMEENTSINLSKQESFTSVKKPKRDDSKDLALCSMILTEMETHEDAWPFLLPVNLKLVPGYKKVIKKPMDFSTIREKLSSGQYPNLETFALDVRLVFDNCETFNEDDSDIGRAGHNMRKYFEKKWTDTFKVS
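AlphaScreen displacement of biotin-H3(5-23)K14Ac peptide (50 nM final) from BAZ2B (50 nM final) in PBS pH 7.4, 0.01% Tween-20; complex preformed 30 min RT, then compounds (top 110 uM) 30 min RT, beads 20 min dark.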
CtBP-E1A blk – blocks the CtBP interaction with E1A; activity change, % (no concentration beside the values); AlphaScreen GST-E1A/His-CtBP binding, 1536-well; hits give low values; actives 0.49% (n = 340,000); in the data active = activity change below about -65%; inconclusive = mostly about -30% to -63%
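Protein mix (5X: 125 nM each GST-E1A, His-CtBP) was incubated with pinned compound 2 h at 37 deg C in dark, in 50 mM Tris pH 8.0 buffer with 300 mM NaCl. Glutathione donor and nickel acceptor beads followed; AlphaScreen signal read after 1 h.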
HP1b chromo inh – HP1-beta chromodomain-methylated histone interaction inhibition; P83916; AlphaScreen HP1-beta / biotin-H3K9me3 peptide binding; Potency, µM (doses to about 114 µM), most hits filed as inhibitors; actives 0.56% (n = 390,000); also: nearly all actives have a fitted effect of over 70% in size
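AlphaScreen: HP1-beta (50 nM) preformed 30 min with biotin-H3(1-18)K9me3 peptide (50 nM) in PBS pH 7.4, 0.01% Tween-20. Compound added for 30 min at RT, then streptavidin donor/nickel chelate acceptor beads (10 ug/mL) for 30 min.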
G9a block – G9a (human) methyltransferase inhibition; AID 504332; G9a H3K9 monomethylation, AlphaScreen, 2 h; Q96KQ7; Potency, µM (titrated, usually from 102 µM), actives largely listed as inhibitors; actives 8.8% (n = 350,000); also: nearly all actives have a fitted effect of over 75% in size
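Quantitative HTS format: methyltransferase activity on a biotin-tagged H3K9 peptide is measured by AlphaScreen, using a rabbit anti-monomethyl-H3K9 antibody with streptavidin donor and anti-IgG acceptor beads. Final levels are 20 nM enzyme, 500 nM peptide, 20 uM SAM; 2 h RT.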
A number is an active result; i = inactive; ? = inconclusive; nt = no result given; [ ] = another dose, or the depositor's remark. Unless noted, calls follow the shape of the dose curve; as a rule, active = well fitted inhibition curve with a large enough effect; inconclusive = small, poorly fitted or top-dose-only effect; inactive = no such curve, though single readings can be large or run the other way.

SMILES	Six1-Eya2 blk	JMJD2A Tudor	BAZ2B inh	CtBP-E1A blk	HP1b chromo inh	G9a block
CCCCC12CN3CC(C)(CN(C1)C3c1ccccn1)C2=O (configuration not stated)	nt	25.1µM	8.91µM	nt	i	0.631µM
O=C(O)c1sccc1Oc1ccc(F)cc1[N+](=O)[O-]	i	i	?	i	i	35.5µM
COc1ccc2c(c1)CC[C@@H]1[C@@H]2CC[C@]2(C)[C@@H](NCCCCCCN3C(=O)C=CC3=O)CC[C@@H]12	nt	nt	nt	nt	nt	i
CCC(C)N1C(=O)NC(=O)C2(Cc3c(ccc4ccccc34)N(C)C2)C1=O (configuration not stated)	i	i	?	i	i	1.78µM
COc1ccc(CCNc2nccn(-c3ccc(C)c(C)c3)c2=O)cc1OC	nt	i	45µM	nt	?	?
NC(=NCc1ccc(Cl)cc1)SCCCc1cnc[nH]1	nt	nt	nt	nt	nt	i
COc1ccc(OCC#CCN2CCNCC2)cc1	i	6.3µM	32µM	i	?	8.9µM
Clc1ccc(COC(Cn2ccnc2)c2ccc(Cl)cc2Cl)c(Cl)c1 (configuration not stated)	i	39.8µM	22.4µM	i	i	i[2.33 µM]
Cc1cc(-c2n[nH]c(=S)n2CC(C)C)cs1	i	5.62µM	i	i	?	3.16µM
CCCCCCCCCCCCCCCC[n+]1ccccc1	i	i	nt	i	i	i[2.33 µM]
CC1(C)S[C@@H]2[C@H](N)C(=O)N2C1C(=O)O (some centres not stated)	nt	nt	nt	nt	nt	i[5.15 µM]
COc1ccc(N2CCN(C(=O)C3CCCN(S(=O)(=O)c4ccc5c(c4)CCCN5C(C)=O)C3)CC2)cc1 (configuration not stated)	nt	?	?	nt	i	?
O=C1[C@H]2[C@@H](C3CC3)N3C(=O)CN(CC4CC4)C(=O)[C@@]3(Cc3ccccc3)[C@H]2C(=O)N1c1ccccc1	i	i	nt	i	i	nt
CC(C)(C)NC(=S)/N=C(\N)N[N+](=O)[O-]	i	i	?	i	i	22µM
C=C1C2CC[C@@]3(C)C(c4ccoc4)OC(=O)C[C@@]13OC1CC(=O)C(C)(C)C(C(OC(C)=O)C(=O)OC)[C@@]12C (some centres not stated)	nt	nt	nt	nt	nt	i[2.33 µM]
Cn1c(O)c(/C=C2\C=Nc3ccccc32)c(=O)n(C)c1=O	i	i	i	nt	i	?
O=C(C/C=N\OCc1c(Cl)cccc1Cl)Oc1ccc(Cl)cc1Cl	i	i	i	i	i	?
Cc1cc(Cc2c(O)[nH]c(=S)[nH]c2=O)ccc1OC(C)C	i	89.1µM	i	nt	?	8.91µM
O=C(CN1CC(c2ccccc2)CC1=O)Nc1cccc(F)c1 (configuration not stated)	i	i	i	i	i	i
CCCCN1C(=O)NC(=O)C2(Cc3cc(C)ccc3N(C)C2)C1=O (configuration not stated)	i	i	i	i	i	?
Cc1ccc2c(c1)C1CN(C)CCC1N2C(=O)c1ccc(Br)o1 (configuration not stated)	i	i	i	i	i	79µM
C=CCN1CCc2cccc3c2[C@H]1Cc1ccc(O)c(O)c1-3	i	16µM	?	i	35µM	0.53µM
Cc1cc(/C=C2\C(=O)NC(=O)N(c3cccc(F)c3)C2=O)c(C)n1-c1ccc(C(=O)O)c(Cl)c1	i	i	?	nt	i	35µM
O=C1NC(=O)C2(Cc3ccccc3N3CCCC32)C(=O)N1c1ccc(Cl)cc1 (configuration not stated)	i	?	i	i	i	20µM
CN(C)c1ccc(/C=C2\C(=O)NC(=O)N(CCc3ccc(F)cc3)C2=O)cc1	i	?	?	nt	i	44.7µM
SMILES	Six1-Eya2 blk	JMJD2A Tudor	BAZ2B inh	CtBP-E1A blk	HP1b chromo inh	G9a block
Cc1cc(OCC(=O)N[C@H](C(=O)O)c2ccccc2)c2c3c(c(=O)oc2c1)CCC3	?	?	i	?	i	79µM
Cc1ccc(NC(=O)Cn2c(=O)cc(-c3ccccc3)c3c(C)nn(C)c32)c(Cl)c1	nt	i	i	nt	i	i
C[C@H](N)Cc1cccc(C(F)(F)F)c1	nt	nt	nt	nt	nt	30µM
O[C@@H]1CCCC[C@@H]1N1CCC(c2ccccc2)CC1	nt	nt	nt	nt	nt	i
O=[N+]([O-])/C=C/c1ccc2c(c1)OCO2	nt	nt	nt	nt	nt	2.1µM
Cc1cc(/C=C2\C(=O)NC(=O)N(Cc3ccccc3)C2=O)c(C)n1-c1ccc(Cl)c(C(=O)O)c1	?	45µM	32µM	i	i	13µM
